# Measurements: PubChem BioAssay AID1259421 (Broad Institute, 2018)
# Several values for one entry are separate records, joined by “and”; a condition that tells them apart may be missing. Identical values can stand only once. The whole screen tested about 6,400 compounds, of which about 610 (9.5%) were called active. No stated cut-off is given here; in the data, active means activity change below about -70%; inconclusive means no clear call, values can overlap the other calls; inactive means above that. Shown is part of a subset that was picked to be rich in actives. Some compounds were tested as several samples or in several runs, with calls that do not always agree.
# Test: T. gondii ME49Luc in HeLa cells, luciferase assay, 72 h, no IFN-y (AID 1259421)
# Details: stronger effect = lower value, concentration not given here
row,SMILES,"activity change, negative = inhibition"
1,O=C1NCc2c1c1c3ccccc3[nH]c1c1[nH]c3ccccc3c21,2.85% (inactive)
2,C=C(NC(=O)C(=C)NC(=O)c1csc(C2=N[C@H]3c4csc(n4)[C@H]4NC(=O)c5csc(n5)[C@H]([C@@](C)(O)[C@@H](C)O)NC(=O)[C@H]5CSC(=N5)/C(=C/C)NC(=O)[C@H]([C@@H](C)O)NC(=O)c5csc(n5)[C@]3(CC2)NC(=O)[C@H](C)NC(=O)C(=C)NC(=O)[C@H](C)NC(=O)[C@H](C(C)CC)N[C@@H]2C=Cc3c([C@H](C)O)cc(nc3[C@H]2O)C(=O)O[C@@H]4C)n1)C(N)=O (stereo partly specified),-5.27% (inactive)
3,CC(=O)OCC(=O)[C@@]1(O)[C@H](OC(C)=O)CC2C3CCC4=CC(=O)C=C[C@]4(C)[C@@]3(F)[C@@H](O)C[C@@]21C (stereo partly specified),-7.39% (inactive)
4,NC(=O)NCCCC(N)C(=O)O (stereo unspecified),15% (inactive)
5,CCOc1ccc(Cc2cc([C@@H]3O[C@H](CO)[C@@H](O)[C@H](O)[C@H]3O)ccc2Cl)cc1,4.88% (inactive) and 10.3% (inactive)
6,C[C@H]1[C@H](OC(=O)CCC(=O)O)O[C@@H]2O[C@@]3(C)CC[C@H]4[C@H](C)CC[C@@H]1[C@@]24OO3,-80.6% (active)
7,CC(C)CCCC(C)[C@H]1CCC2C3C(=O)C=C4C[C@@H](O)CC[C@]4(C)C3CC[C@@]21C (stereo partly specified),-7.52% (inactive)
8,COc1ccc(C2(O)CCC(N3CC[C@@H](NC(=O)CNC(=O)c4cccc(C(F)(F)F)c4)C3)CC2)cn1 (stereo partly specified),4.89% (inactive)
9,Cc1cccc(C2CN(C)CCc3c2cc(O)c(O)c3Cl)c1 (stereo unspecified),-3.35% (inactive)
10,C#CCN(C)CCCOc1ccc(Cl)cc1Cl,20.2% (inactive) and 29.2% (inactive)
11,CN1CCN(C(=O)c2nc3ccc(Cl)cc3[nH]2)CC1,1.51% (inactive) and 15.6% (inactive)
12,C=C1/C(=C\C=C2/CCC[C@]3(C)[C@@H]([C@H](C)/C=C/C=C/C(O)(CC)CC)CC[C@@H]23)C[C@@H](O)C[C@@H]1O,17.9% (inactive)
13,N#Cc1ccccc1OCC(O)CNCCNC(=O)Nc1ccccc1 (stereo unspecified),10.2% (inactive) and -13.2% (inactive)
14,CC(NC(=O)Cc1cc(F)cc(F)c1)C(=O)NC(C(=O)OC(C)(C)C)c1ccccc1 (stereo unspecified),5.05% (inactive)
15,CC(=O)c1c(O)c(C)c(O)c2c1OC1=CC(=O)C(C(C)=O)C(=O)C12C (stereo unspecified),-3.87% (inactive)
16,CC1O[C@@H](Oc2c(-c3ccc(O)c(O)c3)oc3cc(O)cc(O)c3c2=O)[C@H](O)[C@H](O)[C@H]1O (stereo partly specified),5.62% (inactive)
17,NC(=O)c1ccc([N+](=O)[O-])cc1Cl,17.4% (inactive) and 18.6% (inactive)
18,COc1ccc(C(=O)NCc2cccnc2)cc1C(=O)NCc1cccnc1,7.12% (inactive)
19,Cc1c(C)c2c(c(C)c1OC(=O)CCC(=O)O)CC[C@@](C)(CCC[C@H](C)CCC[C@H](C)CCCC(C)C)O2,19.4% (inactive)
20,C=C1/C(=C/C=C2/CCC[C@]3(C)[C@@H]([C@H](C)CCCC(C)C)CC[C@@H]23)C[C@@H](O)C[C@@H]1O,-75.5% (active)
21,CCCc1c(OCC(O)COc2ccc3c(=O)cc(C(=O)O)oc3c2CCC)ccc(C(C)=O)c1O (stereo unspecified),10.3% (inactive) and -5.08% (inactive)

row,SMILES,"activity change, negative = inhibition"
1,COC(=O)C1C(O)CCC2CN3CCc4c([nH]c5ccccc45)C3CC21 (stereo unspecified),6.81% (inactive)
2,Cc1cn(C2CC(N=[N+]=[N-])C(CO)O2)c(=O)[nH]c1=O (stereo unspecified),10.1% (inactive)
3,O=C(O)c1ccccc1O,10.4% (inactive) and 3.39% (inactive)
4,Cc1nnc(C(C)C)n1C1CC2CCC(C1)N2CC[C@H](NC(=O)C1CCC(F)(F)CC1)c1ccccc1 (stereo partly specified),10.7% (inactive) and 30.6% (inactive)
5,COc1cc(CCc2cc(NC(=O)c3ccc(N4C[C@@H](C)N[C@@H](C)C4)cc3)n[nH]2)cc(OC)c1,-81.1% (active)
6,C/C(=C(/CCOC(=O)C(C)C)SS/C(CCOC(=O)C(C)C)=C(\C)N(C=O)Cc1cnc(C)nc1N)N(C=O)Cc1cnc(C)nc1N,-5.95% (inactive)
7,CON=C1C[C@]2(C[C@@H]3C[C@@H](C/C=C(\C)C[C@@H](C)/C=C/C=C4\CO[C@@H]5[C@H](O)C(C)=C[C@@H](C(=O)O3)[C@]45O)O2)O[C@H](/C(C)=C/C(C)C)[C@H]1C,-67.7% (inactive)
8,NC(=O)CCC1NC(=O)C(Cc2ccccc2)NC(=O)C(Cc2ccc(O)cc2)NC(=O)CCSSCC(C(=O)N2CCCC2C(=O)NC(CCCN=C(N)N)C(=O)NCC(N)=O)NC(=O)C(CC(N)=O)NC1=O (stereo unspecified),7.89% (inactive)
9,O=C(O)Cc1nn(Cc2nc3cc(C(F)(F)F)ccc3s2)c(=O)c2ccccc12,19.5% (inactive)
10,O=C1c2c(O)ccc(O)c2C(=O)c2c(NCCNCCO)ccc(NCCNCCO)c21,-73.8% (active) and -3.38% (inactive)
11,CC[C@@H](C(=O)[C@@H](C)[C@@H](O)[C@H](C)[C@@H]1O[C@@H]([C@@H](CC)C(=O)O)CC[C@@H]1C)[C@H]1OC2(C=C[C@@H](O)[C@]3(CC[C@@](C)(C4CC[C@](O)(CC)[C@H](C)O4)O3)O2)[C@H](C)C[C@@H]1C (stereo partly specified),-90.6% (active)
12,[O-][NH2+]c1ccc(O)c2ncccc12,-71.9% (active) and -84.8% (active)
13,CNCCCCOc1ccccc1Cc1ccccc1,17.6% (inactive) and 22% (inactive)
14,COC(=O)[C@H](CC(C)C)NC(=O)[C@@H](N)CC(C)C,4.82% (inactive)
15,CCCCCCCC(=O)OCC(COC(=O)CCCCCCC)OC(=O)CCCCCCC,13.9% (inactive)
16,C[C@H]1[C@@H](O)O[C@@H]2O[C@@]3(C)CC[C@H]4[C@H](C)CC[C@@H]1[C@@]24OO3,-93.7% (active)
17,Cc1[nH]c(=O)c(C#N)cc1-c1ccncc1,46.4% (inactive) and 9.05% (inactive)
18,CCOC(=O)c1c(C)n(C)c2ccc(O)cc12,-6.15% (inactive) and 12.7% (inactive)
19,CNC(=O)c1ccccc1Nc1nc(Nc2ccc3c(c2OC)CCC[C@H](N2CCN(CCO)CC2)C3)ncc1Cl,-74.8% (active)
20,C[C@H]1O[C@@H](O[C@H]2[C@@H](O)C[C@H](O[C@H]3[C@@H](O)C[C@H](O[C@H]4CC[C@]5(C)C6C[C@@H](O)[C@]7(C)[C@@H](C8=CC(=O)OC8)CC[C@]7(O)C6CC[C@@H]5C4)O[C@@H]3C)O[C@@H]2C)C[C@H](O)[C@@H]1O (stereo partly specified),-76.7% (active) and -101% (active)
21,Cn1cc(-c2cnc3ccc4ccc(CS(=O)(=O)NCc5ccccn5)cc4c(=O)c3c2)cn1,-4.03% (inactive)

row,SMILES,"activity change, negative = inhibition"
1,O=c1[nH]ccc2c(S(=O)(=O)N3CCCNCC3)cccc12,13.8% (inactive) and 2.48% (inactive)
2,CCCCC/C=C\C/C=C\C/C=C\CCCCCCC(=O)O,4.57% (inactive)
3,O=C(O)c1ccc(N2C(=O)/C(=C/c3ccc(-c4ccc([N+](=O)[O-])cc4)o3)C=C2c2ccccc2)cc1,14.9% (inactive)
4,OCc1c[nH]c2ccccc12,2.87% (inactive) and 57.8% (inactive)
5,CCC(CC)(CC(=O)Nc1cccc(/C=C/c2nc(C3CCC3)cs2)c1)C(=O)O,41.5% (inactive)
6,CC[C@H](C)[C@H](NC(=O)[C@H](Cc1ccc(O)cc1)NC(=O)[C@@H](NC(=O)[C@H](CCCN=C(N)N)NC(=O)[C@@H](N)CC(=O)O)C(C)C)C(=O)N[C@@H](Cc1cnc[nH]1)C(=O)N1CCC[C@H]1C(=O)O,8.39% (inactive)
7,O=c1c(O)c(-c2ccccc2)oc2cc(O)ccc12,31.5% (inactive)
8,O=C(c1ccc2nccnc2c1)N1CCCCC1,3.08% (inactive)
9,C[C@]12CC[C@@H]3c4ccc(O)cc4CC[C@H]3[C@@H]1CC[C@@H]2O,-81.4% (active) and -83.1% (active)
10,O=C(O)c1cccnc1Nc1cccc(C(F)(F)F)c1,5.33% (inactive) and 7.04% (inactive)
11,CCC[C@@H]1C[C@@H](C(=O)N[C@@H](C2O[C@H](SC)[C@H](O)[C@@H](O)[C@H]2O)[C@H](C)Cl)N(C)C1 (stereo partly specified),-0.424% (inactive)
12,COc1cc2nc(N3CCN(C(=O)c4ccco4)CC3)nc(N)c2cc1OC,0.803% (inactive) and 4.94% (inactive)
13,Cc1cn([C@H]2C[C@H](N=[N+]=[N-])[C@@H](CO)O2)c(=O)[nH]c1=O,-81.6% (active)
14,O=C1C(=O)C(C2CCC(c3ccc(Cl)cc3)CC2)C(=O)c2ccccc21 (stereo unspecified),-68.3% (inactive) and -68.8% (inactive)
15,C[C@@]1(C(=O)Nc2ccc(F)nc2)CCCN1c1nc(Nc2cc(C3CC3)[nH]n2)c2cccn2n1,-54.4% (inactive)
16,Cc1cccc(-c2[nH]c(C(C)(C)C)nc2-c2ccc3c(c2)OCO3)n1,-75.7% (active)
17,CC(=O)N[C@@H](CSC/C=C(\C)CC/C=C(\C)CCC=C(C)C)C(=O)O,7.49% (inactive)
18,C[C@H]1CN(C[C@H](Cc2ccccc2)C(=O)NCC(=O)O)CC[C@@]1(C)c1cccc(O)c1,4.96% (inactive)
19,NC(=O)c1ccc(-c2nc(-c3ccc4c(c3)OCO4)c(-c3ccccn3)[nH]2)cc1,-37% (inactive)
20,COc1ccc(C2CC(c3c(O)cc(C)oc3=O)=NCCS2)c(OC)c1 (stereo unspecified),10.3% (inactive)
21,O=C(O)c1cc(Oc2ccc([N+](=O)[O-])cc2)cc(Oc2ccc([N+](=O)[O-])cc2)c1,4.54% (inactive) and 5.04% (inactive)

row,SMILES,"activity change, negative = inhibition"
1,CCCc1nc(C(C)(C)O)c(C(=O)OCc2oc(=O)oc2C)n1Cc1ccc(-c2ccccc2-c2nn[nH]n2)cc1,2.42% (inactive) and 2.73% (inactive)
2,NC(=S)N=Nc1ccc(NN=C(N)N)cc1,5.33% (inactive)
3,CCOC(=O)c1cc(C#N)c(N2CCC(C(=O)NS(=O)(=O)Cc3ccccc3)CC2)nc1C,13.4% (inactive)
4,CC(C)[C@H](C(=O)Nc1ccc(C(=O)NO)cc1)c1ccccc1,-78.5% (active)
5,CN1C/C=C/CCOc2cccc(c2)-c2ccnc(n2)Nc2cccc(c2)C1,-90% (active)
6,CC(=O)N[C@H]1[C@H]([C@H](O)[C@H](O)CO)OC(C(=O)O)=C[C@@H]1N=C(N)N,10.9% (inactive)
7,CCNC(=O)CCC/C=C\C[C@@H]1[C@@H](/C=C/C(O)CCc2ccccc2)[C@H](O)C[C@@H]1O (stereo partly specified),8.47% (inactive)
8,CC(=O)OC[C@H]1O[C@@](COC(C)=O)(O[C@H]2O[C@H](COC(C)=O)[C@@H](OC(C)=O)[C@H](OC(C)=O)[C@H]2OC(C)=O)[C@@H](OC(C)=O)[C@@H]1OC(C)=O,4.98% (inactive)
9,c1ccc2c(c1)CCCc1cc(NCCN3CCOCC3)nnc1-2,12.2% (inactive)
10,Cc1nc(Cn2cnc3c2c(=O)n(C)c(=O)n3C)no1,8.05% (inactive)
11,[2H]C([2H])([2H])C(O)(CCO[C@@H](C)[C@H]1CC[C@H]2/C(=C/C=C3/C[C@@H](O)C[C@H](O)C3=C)CCC[C@]12C)C([2H])([2H])[2H],0.514% (inactive)
12,O=c1cc(-c2ccccc2)oc2cccc(O)c12,21.2% (inactive)
13,CCc1cc(Cl)c(OC)c(C(=O)NCC2CCCN2CC)c1O (stereo unspecified),0.175% (inactive)
14,Cc1cc(/C(=C\Nc2ccc(Cl)cc2)C(=O)Nc2ccc(Cl)cc2)on1,18.7% (inactive)
15,COC(=O)c1cc(Cl)ccc1OC,1.3% (inactive)
16,CC1C(=O)C(=O)[C@@H]2O[C@@H]2C1=O (stereo partly specified),7.42% (inactive)
17,C[C@H](CCC(=O)O)[C@H]1CCC2C3C(=O)CC4CC(=O)CC[C@]4(C)C3CC(=O)[C@@]21C (stereo partly specified),8.53% (inactive) and 10.4% (inactive)
18,O[C@@H]1[C@H](O)[C@@H](CCl)O[C@H]1n1cnc2c(NC3CC4CCC3C4)ncnc21 (stereo partly specified),20.5% (inactive)
